For part of these data: Entries with a potency or affinity are not part of this list. The source made the active and inactive calls.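 Rule for the calls, unless noted: active = membrane potential signal rise above negative control mean plus 3 SD in both duplicates, also active in the earlier TRPC4 screen; inactive = the rest.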
Tests used:
[1] = test system: TRPC4 beta (transient receptor potential cation channel C4), mouse; test: TRPC4 cation channel opening, retest – cell-based, Fluo4 calcium, HEK293 TRPC4beta/mu-opioid, duplicates, 10 µM, confirmation (AID 2426;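 active = fluorescence ratio normalized to control raised more than 50% in primary screen plus both repeat runs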); conditions: Fluo4 calcium fluorescence, at 10 µM; stronger effect = higher value
[2] = test system: transient receptor potential cation channel C4 beta (TRPC4), mouse; test: TRPC4 cation channel opening, second retest – cell-based, second round, Fluo4, HEK293 TRPC4beta/mu-opioid, 1 µM, confirmation (AID 2461;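 active = primary screen active and over 50% activation in each of two duplicate runs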); conditions: Fluo4 calcium fluorescence, at 1 µM; stronger effect = higher value
[3] = test system: TRPC4 (transient receptor potential cation channel C4 beta), mouse; test: potentiation of DAMGO EC20 TRPC4 response – cell-based, second round, Fluo-4, HEK293 TRPC4beta/mu-opioid, 1 µM, confirmation (AID 2554;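 active = primary screen hit whose fluorescence ratio, in both repeats, exceeds the weak agonist control mean by 3 SD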); conditions: DAMGO EC20, Fluo-4 calcium flux, at 1 µM; stronger effect = higher value
[4] = test system: TRPC4 beta (transient receptor potential cation channel C4), mouse; test: potentiation of DAMGO EC20 TRPC4 response – cell-based, Fluo-4, HEK293 TRPC4beta/mu-opioid, confirmation (AID 2555;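 active = primary screen hit whose calcium fluorescence ratio, in both repeats, exceeds the weak agonist control mean by 3 SD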); conditions: DAMGO EC20, Fluo-4 calcium flux, at 10 µM; stronger effect = higher value
[5] = target: Short transient receptor potential channel 4 (Mus musculus) (UniProt Q9QUQ5); test: blockers of DAMGO-evoked TRPC4 calcium flux – cell-based, Fluo4, HEK293 TRPC4beta/mu-opioid, confirmation (AID 2636;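 active = calcium signal cut by more than 3 SD below the full-agonist control yet still positive, in both repeats and the earlier primary screen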); conditions: at 10 µM; stronger effect = higher value
[6] = target: Short transient receptor potential channel 4 (Mus musculus) (UniProt Q9QUQ5); test: blockers of DAMGO-evoked TRPC4 calcium flux – cell-based, second round, Fluo4, HEK293 TRPC4beta/mu-opioid, 1 µM, confirmation (AID 2637;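 active = calcium signal ratio cut to more than 3 SD under the fully stimulated control mean yet still positive, in both repeats and the primary screen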); conditions: at 1 µM; stronger effect = higher value
[7] = target: Short transient receptor potential channel 4 (Mus musculus) (UniProt Q9QUQ5); test: calcium entry via TRPC4 opening agents – cell-based, HEK293 TRPC4/mu-opioid, Fluo-4 calcium, dose response (AID 434937;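 active = primary screen activator hit with a dose response curve and TRPC4 channel activation at any tested dose; inactive = no activation, no dose response, or not a primary hit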)
[8] = target: Short transient receptor potential channel 4 (Mus musculus) (UniProt Q9QUQ5); test: potentiation of DAMGO-evoked TRPC4 calcium signal – cell-based, HEK293 TRPC4/mu-opioid, Fluo-4 calcium, EC20 DAMGO, dose response (AID 434941;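 active = earlier screen potentiator hit that boosts the TRPC4 ion channel at some dose, with a dose response; inactive = no potentiation, no dose response, or not a prior hit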;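 note: calcium entry triggered by an EC20 dose of DAMGO at the co-expressed mu-opioid receptor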)
[9] = target: Short transient receptor potential channel 4 (Mus musculus) (UniProt Q9QUQ5); test: block of DAMGO-driven TRPC4 calcium entry – cell-based, HEK293 TRPC4/mu-opioid, Fluo-4 calcium, dose response (AID 434942;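 active = primary screen inhibitor hit that blocks the TRPC4 channel at some tested dose, yielding a dose curve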)
[10] = target: Short transient receptor potential channel 6 (Mus musculus) (UniProt Q61143); test: TRPC6 blockade by TRPC4 inhibitor hits – cell-based, HEK293, membrane potential dye, duplicate, selectivity assay for TRPC4 inhibitor project, confirmation (AID 434948;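 active = active in primary screen and both duplicates, each dropping signal beyond three positive-control SD with fluorescence still positive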); conditions: HEK293 TRPC6, membrane potential dye fluorescence, at 10 µM, stimulated with maximal-effect acetylcholine; stronger effect = higher value
[11] = target: Short transient receptor potential channel 6 (Mus musculus) (UniProt Q61143); test: TRPC6 opening by TRPC4 activator hits – cell-based, HEK293, membrane potential dye, duplicate, selectivity assay for TRPC4 activator project, confirmation (AID 434950); conditions: HEK293 TRPC6, membrane potential fluorescence, at 10 µM; activation: stronger effect = higher value; outcome: activation;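 for activation: 0% = buffer only wells and 100% = acetylcholine maximal-effect wells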
[12] = target: Short transient receptor potential channel 6 (Mus musculus) (UniProt Q61143); test: positive modulators of mouse TRPC6 channel – HEK293 cells, membrane potential dye, duplicate, selectivity assay for TRPC4 potentiator project, confirmation (AID 434952;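 active = compound raising the membrane signal above positive-control mean plus 3 SD in both repeats, and a primary screen hit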); conditions: HEK293 TRPC6, membrane potential dye fluorescence, at 10 µM, maximal acetylcholine added after compound; stronger effect = higher value
[13] = target: Short transient receptor potential channel 4 (Mus musculus) (UniProt Q9QUQ5); test: calcium flux activators in TRPC4/5HT1a cells, counter-screen for TRPC4 activator project, cell-based, second counter screen, HEK293 TRPC4/5HT1a, Fluo-4 (AID 434977;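 active = calcium signal rise above buffer-control mean plus 5 SD in both duplicates, and also a hit in the primary screen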); conditions: Fluo-4 calcium flux, at 10 µM; stronger effect = higher value
[14] = serotonin-gated TRPC4 signal block – cell-based, second counter screen, HEK293 TRPC4/5HT1a, Fluo-4, counter-screen for TRPC4 inhibitor project, confirmation (AID 434978;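 active = primary screen active whose calcium signal fell more than 3 SD beyond the full-serotonin control mean in both duplicate plates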;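 note: serotonin given first at submaximal then at maximal dose after compound preincubation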); conditions: Fluo-4 calcium flux, at 10 µM, serotonin added to trigger calcium flux; stronger effect = higher value
[15] = test system: TRPC4 (mouse), co-expressed with 5HT1a in HEK293; test: enhancement of serotonin-evoked TRPC4 response – cell-based, second counter screen, HEK293 TRPC4/5HT1a, Fluo-4, counter-screen for TRPC4 potentiator project, confirmation (AID 434979;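 active = signal rise over 3 SD above mean of control wells given weak agonist, in both repeats and first screen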); conditions: Fluo-4 calcium flux, at 10 µM, serotonin added at its EC20 dose; stronger effect = higher value
[16] = nonspecific calcium rise without TRPC4 – cell-based, HEK293 mu-opioid receptor line, counter-screen for TRPC4 activator project, confirmation (AID 449723;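 active = hit in primary screen, with calcium signal over 5 SD above buffer well mean in both duplicates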;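 note: counter screen cells carry the mu-opioid receptor alone and lack TRPC4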); conditions: HEK293 mu-opioid cells, Fluo-4 calcium fluorescence, at 10 µM; stronger effect = higher value
[17] = nonspecific potentiation of DAMGO calcium response – cell-based, HEK293 mu-opioid receptor line, counter-screen for TRPC4 allosteric potentiator project, confirmation (AID 449724;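 active = calcium signal rise more than 3 SD above the low-dose agonist control mean, in both duplicate plates and the primary screen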); conditions: HEK293 mu-opioid receptor cells, Fluo-4 calcium flux, at 10 µM, compound added before EC20 DAMGO stimulus; stronger effect = higher value

Sequence of Short transient receptor potential channel 4 (Mus musculus) (Q9QUQ5 whole entry, looked up): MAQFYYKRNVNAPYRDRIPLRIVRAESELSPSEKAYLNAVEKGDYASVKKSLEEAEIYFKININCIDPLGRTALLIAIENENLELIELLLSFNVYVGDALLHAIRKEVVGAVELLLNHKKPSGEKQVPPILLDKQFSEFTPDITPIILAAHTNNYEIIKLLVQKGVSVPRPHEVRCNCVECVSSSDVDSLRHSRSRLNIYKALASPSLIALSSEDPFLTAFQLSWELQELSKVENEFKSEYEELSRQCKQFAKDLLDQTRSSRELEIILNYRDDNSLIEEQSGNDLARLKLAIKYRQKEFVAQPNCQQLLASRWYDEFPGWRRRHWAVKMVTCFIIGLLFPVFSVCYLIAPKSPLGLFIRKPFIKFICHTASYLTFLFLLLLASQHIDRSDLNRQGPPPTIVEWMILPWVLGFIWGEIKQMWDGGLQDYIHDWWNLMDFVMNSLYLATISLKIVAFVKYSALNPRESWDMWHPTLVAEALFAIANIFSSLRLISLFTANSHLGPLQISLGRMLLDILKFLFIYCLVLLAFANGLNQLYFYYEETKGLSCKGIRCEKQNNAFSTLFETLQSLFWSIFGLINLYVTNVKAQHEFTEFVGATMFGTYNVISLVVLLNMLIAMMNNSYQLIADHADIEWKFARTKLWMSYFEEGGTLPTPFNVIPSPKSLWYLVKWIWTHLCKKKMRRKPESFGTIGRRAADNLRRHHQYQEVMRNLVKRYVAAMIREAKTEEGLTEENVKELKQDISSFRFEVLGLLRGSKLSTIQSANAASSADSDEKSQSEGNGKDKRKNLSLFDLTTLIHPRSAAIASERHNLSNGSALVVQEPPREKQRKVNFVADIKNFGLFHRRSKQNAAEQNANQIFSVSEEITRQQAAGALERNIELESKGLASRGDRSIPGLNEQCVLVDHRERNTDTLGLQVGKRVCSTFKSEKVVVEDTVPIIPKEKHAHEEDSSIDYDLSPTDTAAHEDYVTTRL
Sequence of Short transient receptor potential channel 6 (Mus musculus) (Q61143 whole entry, looked up): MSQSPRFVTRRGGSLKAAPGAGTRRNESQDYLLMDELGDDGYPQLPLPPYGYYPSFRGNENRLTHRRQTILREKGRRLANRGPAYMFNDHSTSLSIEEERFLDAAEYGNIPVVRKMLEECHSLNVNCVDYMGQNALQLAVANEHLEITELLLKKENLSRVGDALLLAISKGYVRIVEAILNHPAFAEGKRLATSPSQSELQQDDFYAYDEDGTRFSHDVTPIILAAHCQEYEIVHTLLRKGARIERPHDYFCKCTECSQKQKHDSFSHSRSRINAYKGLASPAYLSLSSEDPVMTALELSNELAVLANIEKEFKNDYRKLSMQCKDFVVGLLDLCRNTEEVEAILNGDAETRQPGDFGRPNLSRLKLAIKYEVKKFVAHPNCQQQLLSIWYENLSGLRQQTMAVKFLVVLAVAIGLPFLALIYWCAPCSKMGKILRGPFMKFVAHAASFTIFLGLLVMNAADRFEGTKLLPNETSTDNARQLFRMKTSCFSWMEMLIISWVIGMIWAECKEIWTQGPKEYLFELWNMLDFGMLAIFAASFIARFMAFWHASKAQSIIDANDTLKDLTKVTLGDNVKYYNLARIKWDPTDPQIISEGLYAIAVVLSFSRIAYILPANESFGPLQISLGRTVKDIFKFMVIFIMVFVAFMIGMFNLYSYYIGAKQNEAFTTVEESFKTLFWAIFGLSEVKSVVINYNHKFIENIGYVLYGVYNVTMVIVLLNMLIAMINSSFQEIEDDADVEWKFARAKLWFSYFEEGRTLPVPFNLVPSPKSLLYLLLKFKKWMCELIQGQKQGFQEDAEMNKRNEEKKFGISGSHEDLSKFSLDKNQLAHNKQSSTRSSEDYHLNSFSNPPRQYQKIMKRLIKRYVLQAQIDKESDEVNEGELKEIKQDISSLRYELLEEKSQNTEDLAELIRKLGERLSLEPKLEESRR

CCc1cc(=O)oc2c(CNCc3ccccc3F)c(O)c(Cl)cc12
inactive: outcome [1] | outcome [2] | outcome [3] | outcome [4] | outcome [5] | outcome [6] | outcome [7] | outcome [8] | outcome [9] | outcome [10] | outcome [11] | outcome [12] | outcome [13] | outcome [14] | outcome [15] | outcome [16] | outcome [17]

COC(=O)[C@H](Cc1ccccc1)NC(=O)c1ccc2ccccc2n1
inactive: outcome [1] | outcome [2] | outcome [3] | outcome [5] | outcome [6] | outcome [7] | outcome [8] | outcome [9] | outcome [10] | outcome [11] | outcome [12] | outcome [13] | outcome [14] | outcome [16] | outcome [17]
active: potentiation [4] 81% | potentiation [15] 59.7%

CCCC(=O)N/C(N)=N/c1nc(C)c2ccccc2n1
active: potentiation [3] 9% | potentiation [15] 10%
inactive: outcome [1] | outcome [2] | outcome [4] | outcome [5] | outcome [6] | outcome [7] | outcome [8] | outcome [9] | outcome [10] | outcome [11] | outcome [12] | outcome [13] | outcome [14] | outcome [16] | outcome [17]

CN1CCN(NC(=O)c2cccc(Br)c2)CC1
active: potentiation [3] 8% | potentiation [4] 18% | potentiation [15] 21.8%
inactive: outcome [1] | outcome [2] | outcome [5] | outcome [6] | outcome [7] | outcome [8] | outcome [9] | outcome [10] | outcome [11] | outcome [12] | outcome [13] | outcome [14] | outcome [16] | outcome [17]

CNc1oc(-c2ccccc2Cl)nc1P(=O)(c1ccccc1)c1ccccc1
inactive: outcome [1] | outcome [2] | outcome [3] | outcome [4] | outcome [5] | outcome [6] | outcome [7] | outcome [8] | outcome [9] | outcome [10] | outcome [11] | outcome [12] | outcome [13] | outcome [14] | outcome [15] | outcome [16] | outcome [17]

O=C(Nc1ncc(Br)s1)C(Cc1ccccc1)n1cccc1 (stereo not given)
inactive: outcome [1] | outcome [2] | outcome [3] | outcome [5] | outcome [6] | outcome [7] | outcome [8] | outcome [9] | outcome [10] | outcome [11] | outcome [12] | outcome [13] | outcome [14] | outcome [16] | outcome [17]
active: potentiation [4] 26% | potentiation [15] 7.42%

CN(C)CCOc1ccc2ccccc2c1
inactive: outcome [1] | outcome [2] | outcome [5] | outcome [6] | outcome [7] | outcome [8] | outcome [9] | outcome [10] | outcome [11] | outcome [12] | outcome [13] | outcome [14] | outcome [16] | outcome [17]
active: potentiation [3] 8% | potentiation [4] 14% | potentiation [15] 19.8%

Cc1cc(OCC(=O)N2CCCC2)cc(C)c1Cl
active: activation [11] 38%
inactive: outcome [1] | outcome [2] | outcome [3] | outcome [4] | outcome [5] | outcome [6] | outcome [7] | outcome [8] | outcome [9] | outcome [10] | outcome [12] | outcome [13] | outcome [14] | outcome [15] | outcome [16] | outcome [17]

CCOC(=O)C1=C(N)OC2=C(C(=O)CC(C)(C)C2)C1c1ccc(CC)s1 (stereo not given)
active: potentiation [15] 27.5%
inactive: outcome [1] | outcome [2] | outcome [3] | outcome [4] | outcome [5] | outcome [6] | outcome [7] | outcome [8] | outcome [9] | outcome [10] | outcome [11] | outcome [12] | outcome [13] | outcome [14] | outcome [16] | outcome [17]

O=C(N/N=C/c1cc2c(cc1Br)OCO2)c1cc2ccccc2o1
inactive: outcome [1] | outcome [2] | outcome [3] | outcome [4] | outcome [6] | outcome [7] | outcome [8] | outcome [9] | outcome [10] | outcome [11] | outcome [12] | outcome [13] | outcome [14] | outcome [15] | outcome [16] | outcome [17]
active: inhibition [5] 93%

C/C(=N\NC(=O)COc1ccc(C)cc1C(C)C)c1ccc(-n2ccnc2)cc1
active: potentiation [15] 10.4%
inactive: outcome [1] | outcome [2] | outcome [3] | outcome [4] | outcome [5] | outcome [6] | outcome [7] | outcome [8] | outcome [9] | outcome [10] | outcome [11] | outcome [12] | outcome [13] | outcome [14] | outcome [16] | outcome [17]

CCCCCCCCCCOC(=O)Cn1c(COc2ccccc2)[n+](C)c2ccccc21
inactive: outcome [1] | outcome [2] | outcome [3] | outcome [4] | outcome [5] | outcome [6] | outcome [7] | outcome [8] | outcome [9] | outcome [10] | outcome [11] | outcome [12] | outcome [13] | outcome [14] | outcome [15] | outcome [16] | outcome [17]

Cc1n[nH]c(C)c1Cc1c(F)cccc1Cl
active: inhibition [5] 94%
inactive: outcome [1] | outcome [2] | outcome [3] | outcome [4] | outcome [6] | outcome [7] | outcome [8] | outcome [9] | outcome [10] | outcome [11] | outcome [12] | outcome [13] | outcome [14] | outcome [15] | outcome [16] | outcome [17]

C=CCn1c(SCCN2CCOCC2)nc2c1c(=O)[nH]c(=O)n2C
inactive: outcome [1] | outcome [2] | outcome [3] | outcome [4] | outcome [5] | outcome [6] | outcome [7] | outcome [8] | outcome [9] | outcome [10] | outcome [11] | outcome [12] | outcome [13] | outcome [14] | outcome [16] | outcome [17]
active: potentiation [15] 35.7%

Cc1cc(SCC(=O)c2cccc([N+](=O)[O-])c2)nc(=O)[nH]1
active: potentiation [4] 23% | potentiation [15] 57.9%
inactive: outcome [1] | outcome [2] | outcome [3] | outcome [5] | outcome [6] | outcome [7] | outcome [8] | outcome [9] | outcome [10] | outcome [11] | outcome [12] | outcome [13] | outcome [14] | outcome [16] | outcome [17]

From PubChem BioAssay
